Measured values: PubChem BioAssay AID1159580 (chemical genetic matrix, 2015)
Several values for one entry are separate records, joined by “and”; a condition that tells them apart may be missing. Equal values may be shown once. The whole screen tested about 5,500 compounds, of which about 2,000 (36%) were called active. About 18% were inconclusive and are not listed. Rule as the data show it: active = normalized growth mostly below about 0.91 (no sharp cut-off); inconclusive = no clear call, values can overlap the other calls; inactive = mostly above about 0.92. Some of the results follow.

Experiment: chemical genetic growth profiling, strain panel (AID 1159580);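 also: tested at 20 µM; growth read once vehicle control cultures reached saturation at 30 °C; 1 = growth at the plate median or of vehicle wells; lower values mean less growth of the strain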
Conditions: growth OD

Measured: normalized growth

CC(C)NCC(O)c1ccc(O)c(O)c1 (stereo not given)
inactive: S. cerevisiae deletion strains, locus YJR075W, strain HOC1, hits give low values 1.01 and 1.02 | S. cerevisiae deletion strains, locus YKL009W, strain mrt4, hits give low values 0.979 | S. cerevisiae deletion strains, locus YKL068W, hits give low values 0.994 | S. cerevisiae deletion strains, locus YKL085W, strain MDH1 (second series), hits give low values 0.994 | S. cerevisiae deletion strains, locus YKL085W, strain MDH1, hits give low values 0.994 | S. cerevisiae deletion strains, locus YKL160W, strain elf1, hits give low values 0.966 | S. cerevisiae deletion strains, locus YKL190W, strain CNB1, hits give low values 0.996 | S. cerevisiae deletion strains, locus YKR001C, strain vps1, hits give low values 0.985 | S. cerevisiae deletion strains, locus YKR026C, strain gcn3, hits give low values 0.991 | S. cerevisiae deletion strains, locus YKR091W, strain srl3, hits give low values 0.996 | S. cerevisiae deletion strains, locus YLL001W, strain dnm1, hits give low values 0.955 | S. cerevisiae deletion strains, locus YLL026W, hits give low values 0.997 | S. cerevisiae deletion strains, locus YLL041C, strain sdh2, hits give low values 0.99 | S. cerevisiae deletion strains, locus YLR027C, strain aat2, hits give low values 1 | S. cerevisiae deletion strains, locus YLR039C, strain RIC1, hits give low values 1.08 | S. cerevisiae deletion strains, locus YLR058C, strain SHM2, hits give low values 1.01 | S. cerevisiae deletion strains, locus YLR102C, strain apc9, hits give low values 1 | S. cerevisiae deletion strains, locus YLR113W, strain HOG1, hits give low values 0.97 | S. cerevisiae deletion strains, locus YLR221C, strain rsa3, hits give low values 0.949 | S. cerevisiae deletion strains, locus YLR258W, strain gsy2, hits give low values 0.979 | S. cerevisiae deletion strains, locus YLR262C, strain YPT6 (second series), hits give low values 0.954 | S. cerevisiae deletion strains, locus YLR262C, strain YPT6, hits give low values 1.01 | S. cerevisiae deletion strains, locus YLR268W, strain sec22, hits give low values 1 | S. cerevisiae deletion strains, locus YLR320W, strain mms22, hits give low values 0.962 | S. cerevisiae deletion strains, locus YLR330W, strain CHS5, hits give low values 1.02 | S. cerevisiae deletion strains, locus YLR342W, strain FKS1 (second series), hits give low values 1.01 | S. cerevisiae deletion strains, locus YLR342W, strain FKS1, hits give low values 0.991 | S. cerevisiae deletion strains, locus YLR357W, strain rsc2, hits give low values 0.959 | S. cerevisiae deletion strains, locus YLR370C, strain arc18, hits give low values 0.977 | S. cerevisiae deletion strains, locus YLR371W, strain rom2, hits give low values 0.998 | S. cerevisiae deletion strains, locus YLR384C, strain iki3, hits give low values 0.996 | S. cerevisiae deletion strains, locus YLR418C, strain cdc73, hits give low values 0.986 | S. cerevisiae deletion strains, locus YML016C, strain PPZ1, hits give low values 1.01 | S. cerevisiae deletion strains, locus YML032C, strain rad52, hits give low values 0.989 | S. cerevisiae deletion strains, locus YML120C, strain ndi1, hits give low values 0.966 | S. cerevisiae deletion strains, locus YML124C, strain tub3, hits give low values 1 | S. cerevisiae deletion strains, locus YMR058W, strain fet3, hits give low values 0.991 | S. cerevisiae deletion strains, locus YMR078C, strain ctf18, hits give low values 1.01 | S. cerevisiae deletion strains, locus YMR125W, strain sto1, hits give low values 0.98 | S. cerevisiae deletion strains, locus YMR129W, hits give low values 0.991 | S. cerevisiae deletion strains, locus YMR205C, strain PFK2, hits give low values 0.971 | S. cerevisiae deletion strains, locus YMR223W, strain ubp8, hits give low values 0.99 | S. cerevisiae deletion strains, locus YMR231W, strain pep5, hits give low values 0.999 | S. cerevisiae deletion strains, locus YMR307W, strain GAS1, hits give low values 0.937 and 1.01 | S. cerevisiae deletion strains, locus YNL067W, strain RPL9B, hits give low values 1.01 | S. cerevisiae deletion strains, locus YNL071W, strain lat1, hits give low values 0.995 | S. cerevisiae deletion strains, locus YNL128W, strain TEP1, hits give low values 0.973 | S. cerevisiae deletion strains, locus YNL153C, strain GIM3, hits give low values 1 | S. cerevisiae deletion strains, locus YNL175C, strain NOP13, hits give low values 1.01 and 0.97 | S. cerevisiae deletion strains, locus YNL183C, strain NPR1, hits give low values 0.957 | S. cerevisiae deletion strains, locus YNL197C, strain WHI3, hits give low values 1.02 and 0.975 | S. cerevisiae deletion strains, locus YNL209W, strain ssb2, hits give low values 0.989 | S. cerevisiae deletion strains, locus YNL224C, strain SQS1, hits give low values 1 and 0.985 | S. cerevisiae deletion strains, locus YNL233W, strain BNI4, hits give low values 1.01 | S. cerevisiae deletion strains, locus YNL248C, strain rpa49, hits give low values 0.981 | S. cerevisiae deletion strains, locus YNL250W, strain rad50, hits give low values 0.985 | S. cerevisiae deletion strains, locus YNL271C, strain bni1, hits give low values 1 | S. cerevisiae deletion strains, locus YNL298W, strain CLA4, hits give low values 0.998 | S. cerevisiae deletion strains, locus YNL307C, strain MCK1, hits give low values 0.998 | S. cerevisiae deletion strains, locus YNL322C, strain KRE1 (second series), hits give low values 0.988 | S. cerevisiae deletion strains, locus YNL322C, strain KRE1, hits give low values 1.01 and 1 | S. cerevisiae deletion strains, locus YNR049C, strain mso1, hits give low values 0.995 | S. cerevisiae deletion strains, locus YNR052C, strain pop2, hits give low values 1 | S. cerevisiae deletion strains, locus YOL006C, strain TOP1, hits give low values 1.01 | S. cerevisiae deletion strains, locus YOL012C, strain htz1 0.826 | S. cerevisiae deletion strains, locus YOL147C, strain pex11, hits give low values 1 | S. cerevisiae deletion strains, locus YOR001W, strain rrp6, hits give low values 0.991 | S. cerevisiae deletion strains, locus YOR061W, strain CKA2, hits give low values 1.01 | S. cerevisiae deletion strains, locus YOR069W, strain VPS5, hits give low values 1.01 | S. cerevisiae deletion strains, locus YOR070C, strain gyp1, hits give low values 0.985 | S. cerevisiae deletion strains, locus YOR080W, strain dia2, hits give low values 0.992 | S. cerevisiae deletion strains, locus YOR083W, strain WHI5 (second series), hits give low values 0.998 and 0.969 | S. cerevisiae deletion strains, locus YOR083W, strain WHI5, hits give low values 0.981 | S. cerevisiae deletion strains, locus YOR106W, strain vam3, hits give low values 0.953 | S. cerevisiae deletion strains, locus YOR136W, strain idh2, hits give low values 0.997 | S. cerevisiae deletion strains, locus YOR144C, strain elg1, hits give low values 1 | S. cerevisiae deletion strains, locus YOR184W, strain ser1, hits give low values 1.01 | S. cerevisiae deletion strains, locus YOR231W, strain MKK1, hits give low values 0.952 | S. cerevisiae deletion strains, locus YOR265W, strain rbl2, hits give low values 0.996 | S. cerevisiae deletion strains, locus YOR270C, strain vph1, hits give low values 0.995 | S. cerevisiae deletion strains, locus YOR290C, strain snf2, hits give low values 0.939 | S. cerevisiae deletion strains, locus YOR316C, strain cot1, hits give low values 1.01 | S. cerevisiae deletion strains, locus YPL051W, strain arl3, hits give low values 0.967 | S. cerevisiae deletion strains, locus YPL055C, strain LGE1, hits give low values 1.01 | S. cerevisiae deletion strains, locus YPL078C, strain atp4, hits give low values 0.983 | S. cerevisiae deletion strains, locus YPL106C, strain sse1, hits give low values 0.929 | S. cerevisiae deletion strains, locus YPL240C, strain hsp82, hits give low values 0.976 | S. cerevisiae deletion strains, locus YPL241C, strain CIN2, hits give low values 0.994 | S. cerevisiae deletion strains, locus YPL256C, strain CLN2, hits give low values 0.99 | S. cerevisiae deletion strains, locus YPR119W, strain clb2, hits give low values 0.995 | S. cerevisiae deletion strains, locus YPR141C, strain kar3, hits give low values 0.992 | S. cerevisiae deletion strains, locus YPR163C, strain tif3, hits give low values 0.999 | S. cerevisiae deletion strains, locus YPR167C, strain met16, hits give low values 0.997 | S. cerevisiae deletion strains, strain wtn01, hits give low values 0.993 | S. cerevisiae strains, strain wild type, hits give low values 0.994
